# High-throughput results as filed in PubChem.
# FLuc counter: inhibits or activates purified firefly luciferase, miR-21 counter-screen; AID 588342; 360,000 tested, 6.9% active; Potency, µM (doses to about 57.5 µM), inactives show at the top dose activity change, negative = inhibition, hits mostly inhibitors; P08659; purified FLuc, Km substrates, luminescence inhibition;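 note: plate controls were vehicle for no effect and reference inhibitor for full effect; nearly all actives have a fitted effect of over 55% in size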
# Target sequence (P08659 whole entry, looked up): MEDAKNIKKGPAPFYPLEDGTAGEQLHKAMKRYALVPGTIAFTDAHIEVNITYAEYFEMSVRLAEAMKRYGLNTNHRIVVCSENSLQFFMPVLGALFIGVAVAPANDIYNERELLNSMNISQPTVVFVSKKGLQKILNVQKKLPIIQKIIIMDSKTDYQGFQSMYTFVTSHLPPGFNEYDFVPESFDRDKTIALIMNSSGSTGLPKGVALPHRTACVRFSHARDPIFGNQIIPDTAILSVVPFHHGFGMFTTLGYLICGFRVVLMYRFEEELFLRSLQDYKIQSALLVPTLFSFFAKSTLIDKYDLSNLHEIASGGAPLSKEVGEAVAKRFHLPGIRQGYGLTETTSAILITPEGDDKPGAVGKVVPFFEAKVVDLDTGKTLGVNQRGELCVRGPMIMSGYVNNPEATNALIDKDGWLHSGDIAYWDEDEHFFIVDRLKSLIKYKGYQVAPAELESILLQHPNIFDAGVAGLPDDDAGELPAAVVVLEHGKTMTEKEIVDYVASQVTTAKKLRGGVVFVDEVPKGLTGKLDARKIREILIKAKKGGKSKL
#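 Biochemical qHTS of compounds, final roughly 60 µM downward over six points, against 10 nM purified firefly luciferase using Km concentrations of substrates (10 uM D-luciferin, 10 uM ATP) in Tris acetate pH 7.5 buffer; luminescence output.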
# ELG1 genotox: inducers of genotoxicity in HEK293T ELG1-luciferase cells; HEK293T ELG1-luciferase reporter, luminescence, 16 h; Potency, µM (highest dose often 46 µM), inactives show top-dose activity change, positive = activation, usual class: activators; 330,000 tested, 1.3% active; note: % of control where 0% means no effect; nearly all actives have a fitted effect of over 60% in size
#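 Reporter readout depends on ELG1 protein level, which increases with genetic stress. After 16 hr compound exposure at 37 °C, luciferase activity was quantified using ONE-Glo.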
# NPC1 promoter act: activates the NPC1 promoter. 320,000 tested, 2.4% active. Huh7 NPC1 promoter luciferase reporter, 24 h. AID 485313. Potency, µM (top dose mostly 9.22 µM), without a hit: at the highest dose activation, usual class: activators; note: % of control where 0% means no effect; nearly all actives have a fitted effect of over 60% in size
#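 Luciferase expression driven by the NPC1 promoter was measured in stably transfected Huh7 cells after a 24 h compound incubation, using a luciferase reagent and a luminescence read.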
# Rab9 promoter act: Rab9 promoter activation; Huh7 Rab9 promoter-luciferase reporter, luminescence, 24 h; AID 485297; 320,000 tested, 2.8% active; Potency, µM (highest dose often 9.22 µM), for inactives: top-dose activation, negative = inhibition, hits mostly activators; note: % of control where 0% means no effect; nearly all actives have a fitted effect of over 60% in size
#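 Using Huh7 cells stably transfected with Rab9 promoter–luciferase, compounds were incubated 24 h at 37 °C, 5% CO2; luciferase luminescence was read 10 min after reagent addition.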
# SMN2 splice up: enhancers of SMN2 splice variant expression | HEK293 SMN2-luciferase splicing reporter, luminescence, 30-36 h | 210,000 tested, 2.8% active | Potency, µM (doses to about 46.1 µM), inactives show at the highest dose activity change, positive = activation, usual class: activators | AID 1458; note: % of control where 0% means no effect; nearly all actives have a fitted effect of over 55% in size
#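 HEK293 cells carry an SMN2 […]–luciferase reporter in which exon 7 inclusion puts luciferase in frame. Cells were plated 10-12 h before compound addition, then incubated 30-36 h at 37C. ONE-Glo luminescence was read; sodium butyrate at 4.5 mM final served as control.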
# KinaseGlo FLuc: counter-screen: inhibitors of Kinase-Glo firefly luciferase. Potency, µM (titrated, usually from 38.3 µM), inactives show at the top dose activity change, negative = inhibition, actives largely listed as inhibitors. Q27757. 200,000 tested, 0.28% active. Kinase-Glo luciferase, ATP luminescence, 8 min; note: % is set by controls: 0 for no effect and ±100 for the full control effect; nearly all actives have a fitted effect of over 60% in size
#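 Compounds were added to a substrate mix at pH 7.2 (50 mM imidazole, 10 uM ATP, within the enzyme's linear range), followed by Kinase-Glo detection reagent; luminescence was measured after 8 minutes at ambient temperature.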
# The depositor's hits bear a star; ? = inconclusive; . = no result shown; [ ] = dose if it differs, or a comment. Hits are enriched below; roughly 7.5% of the tested compounds scored in any of these assays. Calls come from the whole dose curve; as a rule, active = well fitted curve in the direction sought with a large enough effect; inconclusive = small, poorly fitted or top-dose-only effect, or another doubt; inactive = no such curve, though single readings can be large; an effect the other way counts as inactive or inconclusive. Potency is the fitted concentration of half-maximal effect.
SMILES,FLuc counter,ELG1 genotox,NPC1 promoter act,Rab9 promoter act,SMN2 splice up,KinaseGlo FLuc
CCCOC1CCCN(C(=O)CCc2nnc(-c3ccc4c(c3)OCO4)o2)C1 (stereo unspecified),?,?,?,3.2µM*,.,.
O=C(CSc1n[nH]c(-c2ccccc2)n1)NCCc1ccccc1,-16%,.,.,.,.,.
COc1cccc(-c2nn(C)c3sc(C(=O)NCc4ccc(OC)cc4OC)cc23)c1,-9%,.,.,.,-15%,.
CCOc1ccc(CC(=O)Nc2ccc(-c3ccc4nnc(C)n4n3)cc2)cc1,-7%,21µM*,-9%,-1%,-5%,-3%
CC(C)(C)CC(=O)Nc1nnc(SCC(=O)Nc2ccccc2F)s1,-12%,-17%,-6%,1%,-15%,0%
COc1cc(C=C2C(=O)OC(C)(C)OC2=O)ccc1OCC(=O)Nc1ccccc1,11µM*,?,-3%,-8%,14%,4%
CCOC(=O)CSc1nc2cc3c(cc2cc1C#N)OCO3,3%,23µM*,?,-30%,13µM*,1%
COCCCn1c(=O)c2sccc2n2c(CCCC(=O)Nc3cccc(C(F)(F)F)c3)nnc12,3%,.,.,.,.,.
CC(/C=N/NC(=O)C(O)c1ccccc1)=C\c1ccccc1 (stereo unspecified),13µM*,7%,?,?,22%,-1%
O=C(NCc1cccs1)c1ccncc1,1%,-3%,-1%,3%,4%,4%
CCOC(=O)c1oc2ccc(CNCCO)c(Cl)c2c1C,17µM*,?,24%,28%,24%,-3%
O=C1NC(=O)/C(=C\c2ccccc2OCc2ccccc2)S1,27µM*,-1%,-4%,1%,-14%,5%
O=C(Nc1ccc(F)cc1)Nc1nnc(-c2ccco2)s1,-19%,20%,?,2.8µM*,19%,-2%
CCN1CCN(C(=O)c2ccc3c(c2)N(Cc2cc(C)ccc2C)C(=O)c2ccccc2S3(=O)=O)CC1,0%,.,.,.,19%,.
COc1ccc(C(=O)/C=C/Sc2nc3ccccc3o2)cc1,2.4µM*,9%,-20%,-43%,.,.
COc1ccc(N2CCN(C(=O)CCc3c(C)nc4c(-c5ccccc5)c(C)nn4c3C)CC2)cc1,-3%,.,.,.,-4%,.
Cc1ccc(NC(=O)c2nnn(CC(=O)Nc3ccc(C)c(Cl)c3)c2N)c(C)c1,-2%,.,.,.,.,.
CSc1cccc(NC(=O)/C=C/c2ccc(Cl)cc2)c1,3.4µM*,0%,?,25%,27%,-3%
Cc1ccc2c(CC(=O)N3CCN(c4ccccc4)CC3)coc2c1,-4%,0%,2%,-2%,-9%,3%
CCc1ccc(NC(=O)CN2C(=O)C(c3ccc(F)cc3)=NC2(C)C)cc1,-13%,.,.,.,6%,.
CCOc1ccc2nc(NS(=O)(=O)c3cccs3)sc2c1,?,1%,-2%,8%,.,.
O=C(Nc1cccc(S(=O)(=O)NC2=NCCC2)c1)c1ccccc1,.,-1%,.,.,.,.
O=C(CSc1nnc(-c2c[nH]c3ccccc23)o1)NCC1CCCO1 (stereo unspecified),.,2%,0%,0%,.,.
Cc1ccn2cc(-c3cccc(NC(=O)CCC(=O)O)c3)nc2c1,0.85µM*,10%,-6%,-5%,.,.
COC(=O)[C@H](CC(C)C)NC(=O)c1cc2c(cn1)[nH]c1ccccc12,?,0%,-4%,0%,.,.
SMILES,FLuc counter,ELG1 genotox,NPC1 promoter act,Rab9 promoter act,SMN2 splice up,KinaseGlo FLuc
Cc1cc(=O)[nH]c2ccc(S(=O)(=O)Nc3ccccc3)cc12,5%,23µM*,-4%,-1%,.,.
CCOc1cccc(C(=O)Nc2cccc(C(C)=O)c2)c1,?,0%,6%,22%,?,-1%
CC1CN=C(NC(=O)c2cccc([N+](=O)[O-])c2)S1 (stereo unspecified),2.4µM*,?,0.5µM*,0.4µM*,.,.
O=C(Nc1ccc(NC(=O)c2cc3ccccc3o2)cc1)c1ccc2c(c1)OCCO2,-2%,10%,-13%,-13%,-33%,2%
CN(C)C(=O)c1ccc(-c2cc(C(F)(F)F)n(C)n2)s1,4%,-2%,-2%,1%,.,.
O=C(NC(=S)Nc1ccc2c(c1)C(=O)c1ccccc1C2=O)c1ccc(F)cc1,17µM*,?,?,?,11µM*,-7%
COc1ccccc1CCNC(=O)C(=O)NCC(c1ccco1)S(=O)(=O)c1ccc(F)cc1 (stereo unspecified),0%,.,.,.,.,.
O=C(O)c1cccc(Cn2c(Cl)c(/C=N/Nc3ccccc3)sc2=O)c1,27µM*,25%,-1%,0%,-32%,5%
Clc1ccc(-c2nnc(-c3ccco3)o2)cc1,12µM*,?,3.5µM*,2.8µM*,?,-12%
CCC(=O)Nc1cccc(-c2csc(-c3ccccc3)n2)c1,15µM*,8%,20%,22%,?,0%
O=C(Nc1ccc(Cl)cn1)c1cccc(S(=O)(=O)N2CCCC2)c1,1%,-8%,2%,12%,.,.
O=C1c2[nH]nc(-c3ccccc3)c2C(c2ccccc2)N1c1cccc(C(F)(F)F)c1 (stereo unspecified),0%,.,.,.,-34%,.
CCCC(=O)Nc1ccc(C(=O)COC(=O)C2CC2C)cc1 (stereo unspecified),1.7µM*,16%,2µM*,1.4µM*,.,.
COc1ccc(-c2csc(Nc3cccc(C)n3)n2)cc1C,3.4µM*,?,2.2µM*,1.6µM*,.,.
O=C(Nc1nnc(-c2ccccc2Cl)s1)c1ccccc1F,-13%,?,3.2µM*,4µM*,.,.
O=C(Nc1nc(=O)c2ccccc2s1)c1ccc(Cl)cc1,1.1µM*,1.8µM*,2.8µM*,2.5µM*,13µM*,-2%
CCc1cc2c(=O)c(-c3nc(C)cs3)coc2cc1OC(C)C(=O)NCCO (stereo unspecified),11µM*,-6%,0%,1%,-6%,-2%
CCCc1ccc(S(=O)(=O)NCc2nnc(SC)n2C)cc1,0%,-5%,1%,2%,.,.
O=C(NCc1ccc2c(c1)CCO2)Nc1ccccc1,15µM*,?,3.5µM*,3.2µM*,.,.
Cc1ccc2cc(NC(=O)c3ccccc3)ccc2n1,1.9µM*,1.8µM*,0.56µM*,0.4µM*,.,.
CCOC(=O)C1(Cc2ccccc2)CCCN(C2CCN(C(C)=O)CC2)C1 (stereo unspecified),1%,-1%,-1%,-2%,.,.
CCCc1cc(=O)n2[nH]c(-c3ccccc3)cc2n1,17µM*,?,4µM*,2.8µM*,11µM*,-1%
